Screening data as filed in PubChem BioAssay.
A selection: hits, their analogues and other compounds. The true share with any hit is near 5.8%.
Bst PK mod – alters activity of Bacillus stearothermophilus pyruvate kinase | Potency, µM | purified pyruvate kinase, luminescence ATP production; ribose 5-phosphate activator present at AC10 | actives 1.2% (n = 51,000); in the data active means potency below about 11 µM; inconclusive means mostly about 12 µM to 25 µM;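 the screen sought inhibitors and activators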;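 further: scaled between full activation by ribose 5 phosphate and full inhibition by luteolin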
FLuc inh – firefly luciferase inhibition; purified firefly luciferase, luminescence, 8 min; AID 411; Potency, µM (top dose mostly 57.1 µM), for the others: top-dose activity change, negative = inhibition, usual class: inhibitors; actives 2.2% (n = 72,000); further: on the % scale 0 is the no-effect control and ±100 the full control effect; nearly all actives have a fitted effect of over 40% in size
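Compounds were tested as concentration series (qHTS) against purified P. pyralis luciferase with luciferin and 10 uM ATP in 50 mM imidazole pH 7.2, 50 mM KCl, 7 mM MgCl2, 0.01% Tween 20, 0.05% BSA. Luminescence was read after 8 min at ambient temperature.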
TSHR ag – TSH receptor (human) agonism; Potency, µM (top dose mostly 57.1 µM), inactives show at the top dose activation, actives largely listed as activators; actives 0.48% (n = 73,000); AID 926; HEK293-CNG-TSHR cells (CNG channel as cAMP sensor), membrane potential dye, cAMP; active means well fitted activation curve with a large enough effect in the main read-out, with a control signal flat, not every such curve was filed as active; inconclusive means small, poorly fitted or top-dose-only effect, or a change in a side signal; inactive means no such curve, though single readings can be large or run the other way; % of control where 0% means no effect;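 further: the control signal comes from parental cells without the receptor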
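HEK 293 cells stably expressing TSHR and a cAMP-gated CNG channel; parental CNG-only cells as counterscreen. Cells preloaded 60 min with membrane potential dye plus 100 uM RO 20-1724, then compound 30 min; fluorescence read at 590 nm.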
GBA activity – alters purified human glucocerebrosidase activity; purified enzyme, resorufin glucoside fluorescence (screen aimed at inhibitors), 20 min; Potency, µM; actives 1.1% (n = 48,000); in the data active means potency below about 15 µM; inconclusive means mostly about 16 µM to 33 µM;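 further: the screen sought inhibitors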
Target sequence (P04062 whole entry, looked up): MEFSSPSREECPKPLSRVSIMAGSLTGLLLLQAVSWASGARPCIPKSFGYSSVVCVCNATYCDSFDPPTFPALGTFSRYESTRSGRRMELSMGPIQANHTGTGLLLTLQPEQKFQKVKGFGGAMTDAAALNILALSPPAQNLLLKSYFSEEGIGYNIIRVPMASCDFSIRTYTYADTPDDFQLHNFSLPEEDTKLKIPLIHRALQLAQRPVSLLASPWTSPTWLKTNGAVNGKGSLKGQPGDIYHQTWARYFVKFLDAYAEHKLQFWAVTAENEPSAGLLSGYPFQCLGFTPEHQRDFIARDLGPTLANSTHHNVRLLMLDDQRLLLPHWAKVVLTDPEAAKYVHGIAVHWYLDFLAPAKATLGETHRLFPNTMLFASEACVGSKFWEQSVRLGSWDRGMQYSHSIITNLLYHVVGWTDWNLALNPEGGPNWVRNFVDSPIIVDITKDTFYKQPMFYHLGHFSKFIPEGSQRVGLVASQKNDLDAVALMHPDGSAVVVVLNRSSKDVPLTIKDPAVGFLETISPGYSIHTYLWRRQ
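Wild-type enzyme at 0.2 nM final in 50mM citric acid/KH2PO4, 10mM sodium taurocholate, 0.01% tween-20, pH 5.9, with resorufin beta-D-glucopyranoside at 30 uM final. Compounds titrated, 20 min at RT, red fluorescence read; AC50 from titration.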
HEK293 cAMP cs – parental HEK293 cAMP activation (counter-screen); parental HEK293 CNG cAMP sensor, membrane potential fluorescence; Potency, µM (doses to about 57.1 µM), for inactives: top-dose activation, actives largely listed as activators; actives 2.5% (n = 73,000); AID 938; further: % of control where 0% means no effect; nearly all actives have a fitted effect of over 55% in size
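Parental HEK 293 cells stably expressing a modified CNG channel (no TSHR) report cAMP rise as membrane depolarization. Membrane potential dye with 100 uM RO 20-1724 was loaded for 60 min at room temperature, then compound added for 30 min; fluorescence read at 590 nm.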
Active calls of the source: *; i = inactive; ? = inconclusive; / = no result given; [ ] = another dose, or the depositor's remark. Unless noted, the call rests on the fitted dose curve; in most records, active means well fitted curve in the direction sought with a large enough effect; inconclusive means small, poorly fitted or top-dose-only effect, or another doubt; inactive means no such curve, though single readings can be large; an effect the other way counts as inactive or inconclusive. Potency means the concentration at half of the fitted maximal effect.

SMILES	Bst PK mod	FLuc inh	TSHR ag	GBA activity	HEK293 cAMP cs
N#CCSc1ncnc2sc3c(c12)CCC3	>57	1.3%	28.1%	>76.9	9.6%
COc1ccc(-c2nc3cnc(N4CCNCC4)nc3n(-c3ccccc3)c2=O)cc1	/	-2.1%[11.4 µM]	-0.2%	/	15.8%
CCNc1ncc2nc(-c3ccccc3)c(=O)n(Cc3cccs3)c2n1	/	0.7%[11.4 µM]	?	/	?
COc1ccccc1C(CCN(Cc1cccs1)C(C)=O)c1ccco1 (stereo not given)	>57	-1.0%	?	>76.9	15.8µM*
CC1CN(S(=O)(=O)c2cn(C)c(=O)n(C)c2=O)CC(C)O1 (stereo not given)	/	-0.8%	39.8µM*	/	23.1%
CC(=O)c1cccc(NC(=O)NCCS(C)=O)c1 (stereo not given)	>57	-0.3%	-3.6%	>76.9	3.7%
O=C(c1ccco1)n1c(=S)nc2ccccn21	?	5.01µM*	-8.3%	>76.9	-1.4%
O=C(Nc1ccc(Nc2ccccc2)cc1)N1CCOCC1	>57	-6.7%	-1.0%	2*	-1.2%
OCCNc1nc(-c2cccnc2)nc2ccccc12	/	-0.1%	-0.5%	/	-4.9%
COc1ccc(-c2csc(N(CC3CCCO3)C(=O)c3cccs3)n2)cc1 (stereo not given)	>57	-1.6%	?	>76.9	15.8µM*
CC(C)C(c1nnnn1C1CCCC1)N(C)C1CCCCC1 (stereo not given)	>57	1.8%	?	>76.9	20µM*
COc1ccc(C(c2nnnn2C2CCCCC2)N2CCN(c3ccc(OC)cc3)CC2)cc1 (stereo not given)	>57	0.5%	17.9%	/	15.9%
Brc1cccc(-c2nnc(-c3ccccc3)o2)c1	i	15.8µM*	?	/	?
CC(C)(C)c1csc(NC(=O)c2cccs2)n1	/	?	/	/	17.9%
CC(NC(=O)CC1Nc2ccccc2NC1=O)c1ccccc1 (stereo not given)	>57	0.3%	1.0%	>76.9	1.4%
CCOc1ccc2nc(NC(=O)Nc3cccs3)sc2c1	/	0.631µM*	-20.8%	/	-3.0%
Cc1[nH]c2ccccc2c1-c1nc2ccccc2[nH]1	/	?	9.0%[11.4 µM]	>76.9	-24.6%
CCOC(=O)c1c(NC(=O)Cn2c(C)nc3ccccc32)sc2c1CCC2	>57	-2.7%	25.1µM*	>76.9	22.7%
CCC1Oc2ccc(C)cc2N(CC(=O)NCCC2=CCCCC2)C1=O (stereo not given)	>57	1.5%	?	>76.9	6.31µM*
C[C@@H](CC(=O)O)[C@@H](N)C(=O)O	/	0.1%	4.8%	/	4.3%
C=CCNC(=O)c1ccc(C)cc1Cl	/	-4.3%	-5.1%	/	4.2%[11.4 µM]
CC(=O)OCC1OC(c2ccc(C(C)=O)cc2)C=CC1OC(C)=O (stereo not given)	/	/	-2.4%[11.4 µM]	/	1.6%[11.4 µM]
CC(C)Cc1cc(C(=O)Nc2ccc3c(c2)OCO3)no1	/	7.94µM*	4.6%	/	12.8%
O=C(Nc1cccc(Cn2cccn2)c1)c1cc2c(s1)CCCC2	i	12.6µM*	/	>76.9	28.2%
CC(C)N(CCNC(=O)c1ccc(Cc2nc3ccccc3[nH]2)cc1)C(C)C	/	/	-3.8%	/	-12.5%
SMILES	Bst PK mod	FLuc inh	TSHR ag	GBA activity	HEK293 cAMP cs
CC(C)(C)c1cc(NC(=O)c2cccnc2)no1	>57	-16.4%	1.1%	>76.9	0.8%
COc1cccc(Cn2c(=O)c(CCc3ccccc3)nc3cnc(N4CCN(C)CC4)nc32)c1	/	1.9%[11.4 µM]	-14.4%	/	-25.3%
Cc1cccc(Nc2nc(N)nc(CN3CCC(C)CC3)n2)c1C	>57	1.7%	25.1%	12.4*	19.6%
O=C(O)CCSc1nnnn1-c1ccccc1	>57	-1.6%	2.3%	>76.9	-6.4%
COc1cc(SC)ccc1C(=O)Nc1ccon1	?	25.1µM*	-2.3%	>76.9	3.2%
Cc1ccc(S(=O)(=O)N(C)Cc2ccc(-c3nnco3)cc2)cc1	>57	2.7%	?	>76.9	25.1µM*
O=C(Nc1nc2ccc(Cl)cc2s1)c1ccc(Br)o1	/	12.6µM*	-0.7%[11.4 µM]	/	8.5%[11.4 µM]
COc1cccc(-c2nnc(Nc3nc4c(F)cccc4s3)o2)c1	i	12.6µM*	-5.2%	>76.9	-4.1%
Cn1c(/C(C#N)=C(\O)COc2ccc3ccccc3c2)nc2ccccc21	>57	7.6%	?	>76.9	15.8µM*
COc1ccc(/C=N/c2nc3ccccc3n2C)cc1OC	i	20µM*	-5.2%	>76.9	-3.1%
COc1ccc(NC(=O)N2CC3(CCN(C(=O)c4ccco4)CC3)C2)cc1	/	-0.4%[11.4 µM]	9.6%	/	-1.5%
CCN(Cc1ccccc1)Cc1c(F)cccc1F	/	3.3%	16.8%	/	23.5%
Cc1cc(Cl)ccc1OCC(=O)Nc1ccccc1N1CCOCC1	>57	0.0%	?	>76.9	?
Cn1c(SCc2ccc(C#N)cc2Cl)nc2ccccc21	/	15.8µM*	?	/	?
CCn1c(SCc2nc(-c3ccccc3)no2)nc2ccccc21	/	1.1%	31.6µM*	/	25.9%
COc1ccc(C(=O)/C=C/Nc2cc(C)on2)c(OC)c1	3.8*	3.16µM*	-1.1%	>76.9	7.2%
CCOc1ccc2nc(NC(=O)c3ccoc3C)sc2c1	/	1.58µM*	-4.6%[11.4 µM]	/	-10.0%[11.4 µM]
Cc1nc2c(sc3nc4c(cc32)COC(C)(C)C4)c(=O)n1CC(=O)NCc1ccco1	>57	2.4%	6.2%	>76.9	7.5%
COc1cccc(Cn2c(=O)cnc3cnc(Oc4ccccc4)nc32)c1	/	1.1%[11.4 µM]	1.6%	/	12.3%
Cc1nn(C(=O)c2cccs2)c(N)c1-c1ccccc1	/	15.8µM*	-1.4%	/	0.5%
CCNc1ncc2nc(-c3cn(C)c4ccccc34)c(=O)n(Cc3ccc(F)cc3)c2n1	/	-0.9%[11.4 µM]	7.5%	/	5.7%[0.457 µM]
CC(C)C(NC(=O)C1CCCCC1)C(=O)Nc1ccncc1 (stereo not given)	>57	0.7%	?	>76.9	?
CC1CCC(C(C)C)C(OC(=O)CSc2n[nH]c(=O)[nH]c2=O)C1 (stereo not given)	i	-4.1%	20µM*	/	17.6%
CN(C)c1ccc(NC(=O)CN2CCN(S(=O)(=O)c3cc(Cl)ccc3Cl)CC2)cc1	9.45*	-0.4%	-20.8%	?	3.9%[2.29 µM]
COc1ccccc1Nc1nc(N)nc(CN2CCCCCC2)n1	>57	0.5%	4.3%	/	10.0%
SMILES	Bst PK mod	FLuc inh	TSHR ag	GBA activity	HEK293 cAMP cs
O=C(Nc1ccccn1)C1CCN(S(=O)(=O)c2cccs2)CC1	>57	0.1%	?	>76.9	?
O=C(Nc1cccnc1)Nc1ccc(Br)cc1Cl	>57	-2.6%	-5.0%	/	-2.4%
O=C(Nc1ccc2c(c1)OCCO2)c1ccc(Cl)c(S(=O)(=O)N2CCOCC2)c1	>57	-9.4%	?	>76.9	?
CCCC[C@@H]1C[C@H]1C(NC(=O)c1ccccc1)c1ccccc1 (stereo not given in full)	/	/	?	/	12.6µM*
O=c1[nH]ncc2c3ccccc3n(Cc3ccc(F)cc3)c12	/	/	15.8µM*	/	5.0%
CN1CCN(c2ncc3nc(-c4ccccc4)c(=O)n(Cc4cccs4)c3n2)CC1	/	-1.9%[11.4 µM]	-6.6%	/	15.3%
